Drawing on PubChem BioAssay AID1069 (NMMLSC, 2008), this text covers side scatter shift for 13 molecules.

This assay in a line: LNCaP granularity increase inducers, single-point recheck – cell-based, side scatter shift, flow cytometry, confirmation (AID 1069).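 Further: LNCaP human prostate cancer cells in low-serum medium with charcoal-stripped FBS; percent of cells with raised granularity gated so DMSO controls show 10%.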 The note with it: LNCaP differentiation, 4 d, stronger effect = higher value. In general terms: In flow cytometry, cells or beads pass a laser one at a time.

Active and inactive are the calls of the source.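 How the source made its calls: active means high combined rank on largest and smallest cell-count-weighted shift across three tests, rank score above 45, floors 50 and 25 (some results past the limit were not filed as active); inactive means the rest.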

For the molecule `COc1ccc(-n2c3c(cc(C(=O)N4CCC(C)CC4)c2=O)C(=O)CC(C)(C)C3)cc1`, the side scatter shift (at 100 µM) is 20% (inactive) and the side scatter shift (side scatter shift, at 10 µM) is 1.8%.
Taken in the same sequence, the figures for `CCOc1ccccc1NC(=O)c1nc[nH]c1C(=O)Nc1ccccc1OCC` were 40% (inactive) and 6.05%.
For `Cc1cc(NC(=O)c2noc3c2CCc2ccccc2-3)n(-c2ccccc2)n1`, the side scatter shift (at 100 µM) was 21.9% (inactive) and the side scatter shift (side scatter shift, at 10 µM) turned out to be 12.4%.
For `CCOC(=O)C1CCCN(C(=O)Cn2cccc2C(=O)c2ccccc2)C1` (stereo unspecified) the same measures were 6% (inactive) and 2.5%.
Taken in the same sequence, the figures for `Cc1ccc2c(c1)NC(=O)C(CC(=O)NCCCN1CCN(c3cc(C)ccc3C)CC1)O2` (stereo unspecified) were 30.1% (inactive) and 2.95%.
Turning to `Cc1cc(=O)n2nc(N3CCCC(C(=O)NCc4ccco4)C3)sc2n1` (stereo unspecified), the side scatter shift was 7.4% (inactive) (at 100 µM) and 4.75% (side scatter shift, at 10 µM).
Turning to `CCCc1ccc(Oc2cn[nH]c2-c2ccc(O)c(C)c2O)cc1`, the side scatter shift is 40% (inactive) (at 100 µM) and 4.85% (side scatter shift, at 10 µM).
Taken in the same sequence, the figures for `Cc1ccccc1-c1nc(CN2CCC(C(=O)NCc3cccnc3)CC2)c(C)o1` were 36.9% (inactive) and 1.35%.
For `Cc1ccccc1-c1nc(CN2CCC(C(=O)NCC3CCCO3)CC2)c(C)o1` (stereo unspecified) the same measures were 22.5% (inactive) and 7.1%.
Taken in the same sequence, the figures for `N#CC1=C(N)OC2=C(C(=O)CCC2)C1c1ccc(OC(=O)N2CCOCC2)cc1` (stereo unspecified) were 7.8% (inactive) and 2.45%.
`CCn1c(=O)cc(SCC(=O)N2CCN(C3CCCCC3)CC2)c2ccccc21`: the side scatter shift is, setting by setting: (at 100 µM) 16.7% (inactive); (side scatter shift, at 10 µM) 6.55%.
Take `Cc1cc(C)c2c(=O)n(CC(=O)NCCCN3CCN(c4ccccc4F)CC3)sc2n1`: the side scatter shift is, setting by setting: (at 100 µM) 20% (inactive); (side scatter shift, at 10 µM) 6.8%.
For `O=C(Nc1c(C(=O)N2CCOCC2)cnn1-c1ccccc1)c1ccco1` the same measures were 7.5% (inactive) and 5.15%.
